Assay outcomes (PubChem)
In the library only some 1.2% were active in any assay of this set; here they are far more common.
RGS16-Gao = regulators of human RGS16-Galphao interaction. O15492+P09471. actives 0.38% (n = 220,000). binding response (% of control), % at 10 µM. bead-based flow cytometry RGS16-Galphao binding, fluorescence; actives lie on both sides. AID 1441;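 further: Galphao activated by GDP with aluminum fluoride before binding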
Avidin fluor = avidin bead compound fluorescence profile; Avidin beads, compound fluorescence 488/530 nm, flow cytometry; active compounds read high; fluorescence (KMESF) at 10 µM; actives 0.38% (n = 220,000); AID 1775; in the data active means fluorescence above about 47
GSH fluor = GSH bead compound fluorescence profile. GSH beads flow cytometry, compound fluorescence 488/530 nm; active compounds read high. AID 1776. fluorescence (KMESF) at 10 µM. actives 0.25% (n = 190,000); in the data active means fluorescence above about 89;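 further: glutathione beads carrying GST-tagged Bcl family fusion proteins plus one bare bead set; values are compound well signal with DMSO vehicle wells as background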
RGS8-Gao reg = regulators of human RGS8-Galphao interaction; P09471; multiplexed bead flow cytometry, RGS8-Galphao binding; actives lie on both sides; response (percent of control binding), % at 10 µM; actives 0.34% (n = 220,000); in the data active means response below about 60% or above about 140%; inactive means in between;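 further: Galphao activated as the GDP aluminium fluoride complex binding bead-coupled RGS8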
Target sequence (P09471 whole entry, looked up): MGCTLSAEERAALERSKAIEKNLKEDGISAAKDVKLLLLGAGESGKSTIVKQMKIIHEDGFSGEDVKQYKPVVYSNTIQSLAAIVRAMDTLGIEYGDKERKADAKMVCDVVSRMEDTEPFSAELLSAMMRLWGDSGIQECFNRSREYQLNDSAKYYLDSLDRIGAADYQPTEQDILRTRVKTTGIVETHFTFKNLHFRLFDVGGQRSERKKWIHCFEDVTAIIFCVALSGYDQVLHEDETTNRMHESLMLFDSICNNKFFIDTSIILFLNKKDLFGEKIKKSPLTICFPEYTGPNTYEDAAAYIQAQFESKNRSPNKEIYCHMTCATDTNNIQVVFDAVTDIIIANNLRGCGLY
RGS7-Gao reg = regulators of human RGS7-Galphao interaction. Multiplexed bead flow cytometry, RGS7-Galphao binding; actives lie on both sides. binding response (% of control), % at 10 µM. actives 0.35% (n = 220,000). AID 1439; in the data active means binding response below about 49% or above about 150%; inconclusive means no clear call, values can overlap the other calls; inactive means in between;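 further: fluorescent Galphao held in activated GDP-AlF4 state binding bead-coupled RGS7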
RGS4-Gao reg = modulates binding of RGS4 to human Galphao | P09471 | Multiplexed bead flow cytometry; actives lie on both sides | binding response (% of control), % at 10 µM | actives 0.33% (n = 220,000) | AID 1415; in the data active means binding response below about 49% or above about 150%; inactive means in between;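 further: fluorescent Galphao activated with aluminum fluoride binding bead-coupled RGS4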
RGS-Gao = regulators of human RGS4-Galphao interaction. shares compounds with RGS16-Gao. multiplexed bead flow cytometry, RGS–Galpha-o binding. RGS4–Galpha-o binding response, % at 10 µM. actives 99% (n = 1,600). AID 1504;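 further: fluorescently labeled Galpha-o bound to GDP with aluminium fluoride binding biotinylated RGS beads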
Target sequence (P09471 whole entry, looked up): as above
Target sequence (P49798 whole entry, looked up): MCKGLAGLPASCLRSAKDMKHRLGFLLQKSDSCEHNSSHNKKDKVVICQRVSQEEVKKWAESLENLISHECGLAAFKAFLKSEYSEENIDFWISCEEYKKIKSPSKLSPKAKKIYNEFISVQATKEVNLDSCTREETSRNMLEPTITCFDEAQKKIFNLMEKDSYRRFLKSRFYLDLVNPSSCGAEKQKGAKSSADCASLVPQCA
Avidin counter = interferes with biotinylated probe binding to avidin beads. streptavidin beads, fluorescein-biotin binding, flow cytometry. AID 1783. 1,700 tested, under 10 active. shares compounds with RGS16-Gao. inhibition, % at 10 µM;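 active means inhibition above 50%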;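 further: median green fluorescence of gated singlet beads compared with DMSO control wells; 0% = DMSO wells and 100% = complete loss of bead fluorescence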
RGS8-Gao single = confirmation of regulators of human RGS8-Galphao interaction; shares compounds with RGS16-Gao; bead-based flow cytometry RGS8-Galphao binding, fluorescence; actives lie on both sides; binding response (% of control), % at 10 µM; actives 3% (n = 1,700); AID 1836; in the data active means binding response below about 72% or above about 130%; inactive means in between;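 further: Galphao activated as GDP AlF4 complex before binding bead RGS8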
RGS7-Gao single = confirmation of regulators of human RGS7-Galphao interaction; actives 7.8% (n = 1,700); bead-based flow cytometry RGS7-Galphao binding; actives lie on both sides; shares compounds with RGS16-Gao; response (percent of control binding), % at 10 µM; in the data active means response below about 75% or above about 130%; inactive means in between;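 further: fluorescent Galphao activated with GDP and aluminum fluoride binding bead-coupled RGS7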
RGS16-Gao single = confirmation of regulators of human RGS16-Galphao interaction; shares compounds with RGS16-Gao; bead-based flow cytometry, RGS16-Galphao binding; actives lie on both sides; response (% of control binding), % at 10 µM; actives 4% (n = 1,700); AID 1838; in the data active means response below about 74% or above about 130%; inactive means in between;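 further: Galphao activated as the GDP aluminium fluoride complex binding bead-coupled RGS16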
RGS4-Gao confirm = confirmation of regulators of human RGS4-Galphao interaction; actives 4% (n = 1,700); binding response (% of control), % at 10 µM; RGS4-Galphao binding, multiplexed bead flow cytometry; actives lie on both sides; shares compounds with RGS16-Gao; AID 1840; in the data active means binding response below about 74% or above about 130%; inactive means in between
RGS19-Gao single = RGS19-Galphao interaction regulation, single point confirmation | shares compounds with RGS16-Gao | bead-based flow cytometry RGS19-Galphao binding; actives lie on both sides | response (percent of control binding), % at 10 µM | actives 5% (n = 1,700); in the data active means response below about 50% or above about 160%; inactive means in between;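 further: 100% = no compound control and 0% = blank background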
An asterisk follows results filed as active; ? = inconclusive; · = no result shown; [ ] = dose if it differs, or a comment. Unless noted, how the calls were made is not given here.

SMILES	RGS16-Gao	Avidin fluor	GSH fluor	RGS8-Gao reg	RGS7-Gao reg	RGS4-Gao reg	RGS-Gao	Avidin counter	RGS8-Gao single	RGS7-Gao single	RGS16-Gao single	RGS4-Gao confirm	RGS19-Gao single
Cc1cccc(CC2S/C(=N/c3ccccn3)NC2=O)c1 (stereo unspecified)	236.5	6	21	141.5*[activator]	113.7	113.3	113.3*	-1.3	108.7	105.1	106.3	103.3	108.8
CCOC(=O)C(c1ccccc1)C(Nc1ccccc1)c1ccccn1 (stereo unspecified)	91.4	6	·	95.2	?	92.6	·	·	·	·	·	·	·
CCN(CC)c1ccc(NC(=O)Nc2cccc(C(C)=O)c2)cc1	-17.1*	-5	36	5.3*	-3.4*	-7.5*	·	1.1	96.9	93.8	97.2	91.6	95.6
O=C1/C(=C\c2ccc(O)c(O)c2)C(c2ccccc2)=NN1c1ccccc1	64.5	9	11	69.0	55.2	62.2	·	·	·	·	·	·	·
O=C(Cc1ccc(Br)cc1)OCC(=O)c1ccc2c(c1)OCCO2	38.9	2	23	53.5*	41.6*	47.1*	·	-0.1	100.7	93.5	97.0	98.0	91.7
CC1=NN(C(C#N)c2ccc([N+](=O)[O-])cc2)C(C)(C)C1 (stereo unspecified)	122.5	8	·	105.9	?	107.5	·	·	·	·	·	·	·
COc1ccccc1NCCC(=O)OCC(=O)NCc1ccco1	107.2	5	9	102.6	90.0	96.2	·	·	·	·	·	·	·
COCCn1c(SCC(=O)Nc2nnc(C)s2)nnc1-c1ccncc1	·	·	17	·	·	·	·	0.2	96.2	100.7	95.9	104.0	104.6
Fc1cccc(COc2ccccc2C(=S)N2CCCC2)c1	102.8	12	14	99.1	100.3	101.0	·	·	·	·	·	·	·
Oc1oc(-c2ccc(Br)cc2)nc1C=Nc1ccc(Br)cn1	160.9	22	13	146.3*[activator]	137.7	134.0	134.0*	0.1	102.6	93.5	100.2	94.0	107.5
O=C(NCc1ccc2c(c1)OCO2)c1cccnc1Cl	98.7	10	15	100.2	?	100.7	·	·	·	·	·	·	·
O=C(CSc1ccccn1)c1ccc(F)cc1	91.9	5	6	89.2	90.5	87.0	·	·	·	·	·	·	·
CCN(CC)S(=O)(=O)c1cccc(C(=O)N/N=C/c2ccc(O)c(O)c2O)c1	-60.7	-1	1	50.8*	31.4*	43.1*	·	0.9	63.6*	60.7*	57.2*	63.4*	15.6*
Cc1cc(NS(=O)(=O)c2ccc(NC(NC(=O)C(C(F)(F)F)C(F)(F)F)(C(F)(F)F)C(F)(F)F)cc2)no1	40.4	3	15	80.0	155.4*[activator]	101.2	101.2*	-1.6	94.8	98.1	98.7	98.3	96.6
CC1(C)CC(=O)C2=C(C1)Nc1ccccc1NC2c1cccnc1 (stereo unspecified)	198.3	20	13	133.0	114.9	114.9	·	·	·	·	·	·	·
CC(C)(C)c1nnc(NC(=O)CS(=O)(=O)Cc2ccccc2)s1	61.3	1	17	56.6*	51.4	86.5	86.5*	-0.7	103.0	101.7	102.0	100.5	94.5
CC(=O)OCC(=O)Nc1ccc([N+](=O)[O-])cc1Cl	104.0	8	21	102.8	105.7	102.3	·	·	·	·	·	·	·
CCC(C)(C)NC(=O)CN(C(=O)c1snc(C(N)=O)c1N)c1ccc2c(c1)OCCO2	96.8	29	24	99.4	100.6	97.3	·	·	·	·	·	·	·
COc1ccc(S(=O)(=O)Cc2ccc(C(=O)NCCc3ccc(S(N)(=O)=O)cc3)o2)cc1	183.4*[activator]	9	22	121.5	110.5	105.2	105.2*	-1.3	107.3	85.4	109.6	93.3	66.1
COCCN(C(=S)Nc1ccc(C)cc1C)C(C)c1ccco1 (stereo unspecified)	396.6	8	11	164.3*[activator]	142.4	160.2*[activator]	·	0.7	99.4	98.4	96.9	98.1	105.9
COc1c(Br)cc(C(N)=O)cc1OCc1ccccc1	-1.3*	6	10	69.0	77.2	76.7	76.7*	1.1	101.0	98.8	102.1	100.7	103.0
O=C(Nc1ccc(S(=O)(=O)N2CCOCC2)cc1)c1ccc(Cl)cc1	98.8	20	·	98.5	?	98.4	·	·	·	·	·	·	·
COc1ccc(CCNC2CC(=O)N(C3CCCCC3)C2=O)cc1OC (stereo unspecified)	99.3	11	18	97.7	105.5	100.5	·	·	·	·	·	·	·
O=C(CNC(=O)c1cccs1)N/N=C/c1c[nH]c2ccccc12	-4.2*	-1	8	6.0*	2.4*	2.8*	·	0.4	105.4	100.0	108.6	102.6	94.4
CCn1c(SCC(=O)C(C)(C)C)nnc1-c1ccccn1	103.3	15	32	97.6	100.5	97.8	·	·	·	·	·	·	·
Cc1ccc(C(=O)N(c2ccccc2)C2CC(C)N(C(=O)c3ccco3)c3ccccc32)cc1 (stereo unspecified)	110.6	13	23	104.3	103.2	103.5	·	·	·	·	·	·	·
COc1ccccc1NC(=O)N1CCC(c2nc3cc(C)c(C)cc3[nH]2)CC1	111.3	22	12	104.3	103.6	104.5	·	·	·	·	·	·	·
Cc1ccc(Cl)cc1NC(=O)COC(=O)C1CC1	57.1	16	12	89.8	98.8	102.6	·	·	·	·	·	·	·
CCNC(=S)Nc1cc(OCC)c(NC(=O)c2cccs2)cc1OCC	50.2	7	6	61.5	36.1*	43.5*	·	-1.8	101.0	100.2	101.0	100.5	95.4
COc1ccc(-c2nnn(CCc3nn[nH]n3)n2)cc1OC	91.2	13	25	101.5	95.3	92.0	·	·	·	·	·	·	·
